Values joined by “and” are separate entries in the source; they are usually repeats but may differ in a detail not shown here. Identical values can stand only once. Among all 1,300 compounds or so, about 1,000 (77%) were called active. Another 7% or so got no clear call; they are omitted. So high a share suggests a set chosen from earlier hits. The list shows a part of the results. Values without a mark were called inactive. Calls follow the shape of the dose curve; as a rule, active = well fitted inhibition curve with a large enough effect; inconclusive = small, poorly fitted or top-dose-only effect; inactive = no such curve, though single readings can be large or run the other way.
% is scaled to controls: 0 for no effect and ±100 for the full control effect; potency is read from the fitted curve at half-maximal effect.

The nature of the assay: qHTS of small molecules that selectively kill Giardia lamblia: Hit Validation.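 Also: viability measured as ATP content by luminescence so killing lowers signal; nearly all actives have a fitted effect of over 65% in size.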 Particulars: Giardia lamblia trophozoite viability, dose-response; series mostly up to 38.3 µM; activity change, negative = killing: at the top concentration. The text has this:
Giardia lamblia is a human pathogen afflicting impoverished nations, and the most common cause of outbreaks of diarrhea in the United States. Giardia has been classified by the CDC as a category B bioterrorism organism. The favored anti giardiasis drugs in the US are metronidazole or tinidazole, compounds that have undesirable side effects. Moreover, increasing resistance to drug regimes and recurrence are a concern. It is thus clear that alternative drug treatments are needed.
In a collaboration between the University of Maryland, College Park and the NIH Chemical Genomics Center, a bioluminescence Giardia viability assay based on the trophozoites' ATP content was developed. This assay is suitable for high throughput screening, and miniaturized the assay for compound screening in 1536-well plates. The goal of the project is to screen the Molecular Libraries Small Molecule Repository (MLSMR) for compounds that selectively kill Giardia trophozoites.
NIH Chemical Genomics Center [NCGC]
NIH Molecular Libraries Probe Centers Network [MLPCN]
Assay Submitter (PI): Osnat Herzberg, University of Maryland, College Park, MD.
1. Dispense 2 ul/well media
2. Dispense 23 nl/well compounds
3. Dispense 4 ul/well Giardia trophozoites at a concentration of 100 cells/well
4. Incubate 48 hrs at 37 deg C anaerobically
5. Dispense 4 ul/well ATPLite 1-Step Luminescence assay kit
6. Incubate 15-30 min at room temperature
7. Read luminescence signal on ViewLux plate reader
For orientation: In qHTS, concentration-response curves come from the screen itself.
On to `O=C(CSc1ccsc1[N+](=O)[O-])NC1CCCC1`, for which the Potency was 1.03 µM (active).

For the compound `COc1ccc(NS(=O)(=O)c2ccc(S(=O)(=O)N(C)C)cc2)cc1S(N)(=O)=O`, the “activity change, negative = killing” value was 2.7%.

For the compound `O=C1c2ccccc2C(=O)C1c1ccc2ccccc2n1`, the Potency is 1.16 µM (active) and 1.63 µM (active).

For the compound `CN1CCN(c2ccc(NC(=O)c3ccc4c(c3)OCCO4)cc2Cl)CC1`, the Potency was 5.16 µM (active).

On to `CCC(Oc1ccccc1)C(=O)Nc1ncc([N+](=O)[O-])s1` (stereo unspecified), for which the Potency is 0.103 µM (active).

On to `CSCCC(NC(=O)OC(C)(C)C)C(=O)Oc1ccc2c(=O)c(-c3ccc4c(c3)OCCO4)coc2c1` (stereo unspecified), for which the Potency is 1.03 µM (active).

Consider `O=C(NC1CCS(=O)(=O)C1)c1ccc(N2CCCCC2)c([N+](=O)[O-])c1` (stereo unspecified), for which the Potency is 2.31 µM (active).

As for `O=C1CC(c2ccc(F)cc2)CC2=C1C(c1ccc([N+](=O)[O-])o1)Nc1ccccc1N2` (stereo unspecified), the Potency is 0.163 µM (active).

On to `COc1ccc(Cc2noc(CN(C)Cc3ccc(-n4cccn4)cc3)n2)cc1OC`, for which the “activity change, negative = killing” value is -6.65%.

Regarding `O=C(COc1cccnc1[N+](=O)[O-])NCc1ccc(F)cc1`, the Potency was 5.16 µM (active).

Regarding `O=C(NNC(=O)c1cc(-c2ccncc2)nc2ccccc12)c1ccccc1O`, the “activity change, negative = killing” value is -14.2%.

As to `Cc1ccc(OCc2ccc([N+](=O)[O-])cc2)c([N+](=O)[O-])n1`, the Potency is 3.26 µM (active).

For `COC(=O)c1sc(NC(=O)c2ccc([N+](=O)[O-])o2)c(C#N)c1C`, the Potency is 0.29 µM (active).

As for `O=[N+]([O-])c1nn(-c2ccc3c(c2)OCCO3)n(O)c1=NCc1ccccc1Cl`, the Potency is 4.6 µM (active).

In the case of `O=[N+]([O-])c1ccc(Oc2cccc(Br)c2)c2ccncc12`, the Potency is 2.05 µM (active).

Turning to `CCn1nnc(NC(=O)c2ccc(C(C)(C)C)cc2)n1`, the Potency was 7.29 µM (active).

As for `Cc1cnc([N+](=O)[O-])n1CCOC(=O)NC(=O)c1c(F)cccc1F`, the Potency is 1.3 µM (active).

For `COc1cccc(CSc2nc3ccncc3[nH]2)c1`, the Potency was 1.63 µM (active).

For `CCCC(=O)N1CCN(c2ccc(NC(=O)c3ccc([N+](=O)[O-])o3)cc2)CC1`, the Potency is 0.729 µM (active).

For `COc1cc(C(=O)NC(=S)Nc2ccc(Cl)cn2)cc(OC)c1OC`, the “activity change, negative = killing” value was -7.19%.

As to `Cc1cc(C(=O)COc2cccnc2[N+](=O)[O-])c(C)n1Cc1ccco1`, the Potency is 0.65 µM (active).

For the compound `Cc1cccc(NC(=O)N2CCN(Cc3ccc4c(c3)OCO4)CC2)c1C`, the “activity change, negative = killing” value was -17.8%.

For the compound `CC(C)CC(=O)Nc1ncc([N+](=O)[O-])s1`, the Potency is 0.206 µM (active).

As for `COC(=O)C1=C(C)N(C)C(=O)NC1c1ccc([N+](=O)[O-])o1` (stereo unspecified), the Potency was 0.46 µM (active).

Consider `CSC1SCC2C(=O)N(C)C(C(C)C)C(=O)OCC(NC(=O)c3cnc4ccccc4n3)C(=O)NC(C)C(=O)N(C)C1C(=O)N(C)C(C(C)C)C(=O)OCC(NC(=O)c1cnc3ccccc3n1)C(=O)NC(C)C(=O)N2C` (stereo unspecified), for which the Potency is 0.206 µM (active).

For `CN(C(=O)CSc1nc2ccc([N+](=O)[O-])cc2s1)C1CCS(=O)(=O)C1` (stereo unspecified), the Potency is 1.45 µM (active).

As for `CCOC(=O)Cc1csc(NC(=S)NC(=O)c2ccc(C)cc2)n1`, the Potency was 7.29 µM (active).

For the compound `[O-][n+]1c2ccccc2c2n1CCN=C2c1ccc(Cl)cc1`, the Potency is 0.29 µM (active).

Turning to `O=C(COc1cccnc1[N+](=O)[O-])Nc1ccc2c(c1)OCO2`, the Potency is 5.16 µM (active).

As for `O=[N+]([O-])c1ccc2c3n([n+]([O-])c2c1)CCN=C3c1ccc(Cl)cc1`, the Potency is 4.1 µM (active).

Regarding `CCCCCN=Cc1c(C)[nH]n(-c2nc3ccccc3s2)c1=O`, the Potency was 3.26 µM (active).

As for `Cc1ccnc(NC(=O)c2ccc3c(c2)OCO3)c1`, the Potency is 2.59 µM (active).

As to `CCN(CC)CCCC(C)Nc1c2ccc(Cl)cc2nc2ccc(OC)cc12` (stereo unspecified), the Potency was 0.13 µM (active).

With `O=[N+]([O-])c1cc(C(F)(F)F)ccc1Oc1cccnc1[N+](=O)[O-]`, the Potency is 4.1 µM (active).

Turning to `CCNc1ccc(N=Nc2c(C)n(C)n(-c3ccccc3)c2=O)cc1`, the Potency was 0.729 µM (active).

For the compound `CC(=O)Nc1nc(-c2cc([N+](=O)[O-])cs2)cs1`, the Potency is 1.16 µM (active).

Take `COC(=O)[C@@]12CCCCN1[C@H](c1ccc(-c3ccc(C(C)=O)cc3)cc1)[C@@H]1C(=O)N(C)C(=O)[C@@H]12`: the “activity change, negative = killing” value was -23.9%.

Take `COc1ccc2nc(N3CCN(C(=O)c4ccc([N+](=O)[O-])o4)CC3)sc2c1`: the Potency was 1.83 µM (active).

Take `O=C(Nc1ncccn1)c1ccc([N+](=O)[O-])o1`: the Potency was 1.3 µM (active).

On to `O=C(NCc1cccnc1)c1ccc([N+](=O)[O-])o1`, for which the Potency is 1.16 µM (active).

On to `COc1ccc(NC(=O)CCCn2nc(C)c3c(C)n(-c4ccccc4)nc3c2=O)cc1OC`, for which the “activity change, negative = killing” value was 1.17%.

In the case of `CC(C)CC(=O)NC(=S)NNC(=O)c1ccc([N+](=O)[O-])cc1`, the Potency is 1.3 µM (active).

In the case of `Cc1ncc([N+](=O)[O-])n1CCOC(=O)c1ccccc1`, the Potency is 1.03 µM (active).

As for `CCOC(=O)N/N=C\c1ccc([N+](=O)[O-])s1`, the Potency is 4.1 µM (active).

Consider `O=c1[nH]cnc2ccc([N+](=O)[O-])cc12`, for which the Potency is 1.63 µM (active).

`COc1ccc2c(c1)[n+](=O)c(C(C)=O)c(C)n2[O-]`: the Potency was 4.1 µM (active).

The values above are taken from PubChem BioAssay AID588397 (National Center for Advancing Translational Sciences (NCATS), 2011).
